Results on five compounds are retold here after PubChem BioAssay.

Active and inactive are the calls of the source.

Assay [1] deals with Human papillomavirus type 1a protein E7 (residues 44-93). Put plainly: small molecules binding HPV E7 44-93 – biochemical, small-molecule microarray, residues 44-93, 635 nm fluorescence, primary screen (AID 1108).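 Further: E7 fragment applied at 1 µg/mL in TBST for 1 h at 4 C; score combines spot fluorescence with its signal to noise ratio.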 To be noted: fluorescence 635 nm, higher = more signal.
A short description of assay [2]: hepatitis C replication reporter changes, two-sided – Huh7 cells, luciferase reporter, HCV replication inhibitor project, primary screen (AID 1109).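 Further: huh7 hepatoma cells harbouring a luciferase neomycin HCV replicon reporter; luciferase luminescence as measure of HCV replicon replication; test concentration not given here.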 To be noted: Huh7 HCV replicon luciferase reporter, 48 h; higher = more signal.
The target of assay [3] is Left-right determination factor 2 (Homo sapiens) (UniProt O00292). Put plainly: small molecules binding LEFTY2 protein – biochemical, small-molecule microarray, 635 nm fluorescence scan, primary screen (AID 1110). To be noted: higher = more signal.
Chain of Left-right determination factor 2 (Homo sapiens) (O00292 whole entry, looked up): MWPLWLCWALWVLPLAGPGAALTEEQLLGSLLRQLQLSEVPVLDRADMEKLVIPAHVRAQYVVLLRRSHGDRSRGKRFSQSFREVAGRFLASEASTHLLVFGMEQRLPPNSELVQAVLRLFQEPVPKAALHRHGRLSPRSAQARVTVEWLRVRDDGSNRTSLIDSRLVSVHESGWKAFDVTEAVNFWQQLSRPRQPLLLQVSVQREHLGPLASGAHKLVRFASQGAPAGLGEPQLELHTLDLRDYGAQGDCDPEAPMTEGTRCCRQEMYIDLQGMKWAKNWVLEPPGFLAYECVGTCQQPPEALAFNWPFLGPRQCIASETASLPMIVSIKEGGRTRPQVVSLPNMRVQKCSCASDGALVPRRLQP
Assay [4] deals with Calmodulin-1 (Homo sapiens) (UniProt P0DP23). Put plainly: small molecules binding calmodulin-1 with EGTA – biochemical, small-molecule microarray, Cy5-labelled CALM1, profiling panel (AID 1111).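 Further: labelled calmodulin applied in Tris saline Tween buffer holding calcium plus EGTA and DTT.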 As to conditions: Cy5-CALM1 binding fluorescence, higher = more signal.
The target is the same in assay [5]. Put plainly: small molecules binding Ca-loaded calmodulin-1 – biochemical, small-molecule microarray, Cy5-labelled CALM1, plus calcium, artefact control for SMM control-protein annotation, profiling panel (AID 1112).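 Further: score merges spot fluorescence with signal to noise from triplicate slides.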 To be noted: Cy5-CALM1 binding fluorescence, higher = more signal.
Assay [6] in a line: probe aWnt5a binding to arrayed compounds – biochemical, biotinylated probe, 635/667 nm fluorescence, primary screen (AID 1113).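 Further: score merges 667 nm fluorescence intensity with signal-to-noise per printed feature.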 As to conditions: small-molecule microarray, higher = more signal.
The nature of assay [7]: probe aShh binding to arrayed compounds – biochemical, biotinylated probe, 635/667 nm fluorescence, primary screen (AID 1114).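 Further: probe is biotin-labelled aShh protein from a stem cell growth factor screen; measures binding of labelled protein to compounds printed on the slide; score merges feature fluorescence at 667 nm with signal-to-noise.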 As to conditions: small-molecule microarray, higher = more signal.
Assay [8] can be described thus: probe aNog binding to arrayed compounds – biochemical, biotinylated probe, 635/667 nm fluorescence, primary screen (AID 1115).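 Further: probe is biotinylated aNog protein used at 0.15 µg/mL for 1 h at 4 C; z-score combines 667 nm fluorescence of each spot with its signal to noise.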 To be noted: small-molecule microarray, higher = more signal.
Assay [9] has as its target Torsin-1A-interacting protein 1 (Homo sapiens) (UniProt Q5JTV8). Put plainly: compound microarray binding of lysate hLAP1 – cell lysate, small-molecule microarray, COS7 lysate, 635/667 nm fluorescence, primary screen (AID 1116). To be noted: 635 nm fluorescence, higher = more signal.
Assay [10] has as its target Alpha-bungarotoxin (Bungarus multicinctus) (UniProt P60615). Put plainly: compounds binding labelled alpha-BTX control protein – biochemical, small-molecule microarray, Alexa647 label, 635/667 nm fluorescence, artefact control for SMM control protein annotation, profiling panel (AID 1117). To be noted: alpha-BTX-A647 binding fluorescence, higher = more signal.
The next assay deals with Albumin (Bos taurus) (UniProt P02769). Put plainly: compounds binding labelled BSA control protein – biochemical, small-molecule microarray, Alexa647 label, 635/667 nm fluorescence, artefact control for SMM control protein annotation, profiling panel (AID 1118).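 Further: score merges 667 nm emission intensity and signal-to-noise per printed compound spot.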 As to conditions: BSA-A647 binding, fluorescence 635 nm, higher = more signal.
Chain of Albumin (Bos taurus) (P02769 whole entry, looked up): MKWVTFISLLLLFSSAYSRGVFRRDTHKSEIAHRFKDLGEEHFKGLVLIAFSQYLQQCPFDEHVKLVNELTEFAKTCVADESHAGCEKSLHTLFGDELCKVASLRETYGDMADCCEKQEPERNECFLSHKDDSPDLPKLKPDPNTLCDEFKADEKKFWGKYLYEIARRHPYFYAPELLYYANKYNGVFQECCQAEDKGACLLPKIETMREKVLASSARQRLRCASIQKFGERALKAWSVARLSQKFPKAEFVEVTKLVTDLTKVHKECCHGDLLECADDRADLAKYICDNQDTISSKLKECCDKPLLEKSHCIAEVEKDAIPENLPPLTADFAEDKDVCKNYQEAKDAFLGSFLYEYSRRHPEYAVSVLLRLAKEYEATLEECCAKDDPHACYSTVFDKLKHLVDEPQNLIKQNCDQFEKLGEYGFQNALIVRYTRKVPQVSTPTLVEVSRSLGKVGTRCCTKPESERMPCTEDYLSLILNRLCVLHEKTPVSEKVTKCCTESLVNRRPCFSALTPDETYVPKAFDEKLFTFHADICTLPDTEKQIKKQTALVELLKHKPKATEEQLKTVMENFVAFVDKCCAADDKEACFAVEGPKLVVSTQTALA
The nature of assay [11]: probe aXIP binding to arrayed compounds – biochemical, NeuroSMM set, 635/667 nm fluorescence, primary screen (AID 1119).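 Further: probe is the protein aXip251-270 applied at 1 µg/mL to compound-printed slides; binding of probe to printed compounds measured as 667 nm fluorescence plus signal to noise.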 To be noted: small-molecule microarray, higher = more signal, called active from +8 up or from −8 down.
Assay [12] can be described thus: probe aNOTCH3 binding on compound microarray – biochemical, small-molecule microarray, 635/667 nm fluorescence, primary screen (AID 1120).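 Further: probe is a biotin-tagged antibody raised against NOTCH3 rather than NOTCH3 protein; score merges spot fluorescence near 667 nm with spot signal to noise.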 As to conditions: higher = more signal.
A short description of assay [13]: probe aNOTCH2 binding on compound microarray – biochemical, small-molecule microarray, 635/667 nm fluorescence, primary screen (AID 1121).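 Further: score merges feature fluorescence read at 667 nm with its signal to noise.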 As to conditions: higher = more signal.
Assay [14] has as its target Carbonic anhydrase 2 (Homo sapiens) (UniProt P00918). Put plainly: compounds binding carbonic anhydrase 2 – biochemical, small-molecule microarray, Alexa647-labelled CAII, profiling panel (AID 1122). As to conditions: CAII-A647 binding fluorescence, higher = more signal.
The nature of assay [15]: COS7 lysate on small-molecule microarray, probe aHis, 635 nm (AID 1123).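 Further: z-score combines 667nm fluorescence intensity with signal-to-noise per printed compound spot.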 To be noted: COS7 cell lysate, fluorescence, higher = more signal.
A short description of assay [16]: probe aLAP1 signal on lysate-treated microarray – cell lysate, small-molecule microarray, COS7 lysate, primary screen (AID 1124).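 Further: lysate comes from COS7 cells expressing LAP1 and is applied at 0.3 µg/mL; score merges spot fluorescence near 667 nm with signal-to-noise over triplicate slides.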 As to conditions: probe aLAP1, fluorescence, higher = more signal.
The test system of a further assay is Sam68 (KHDRBS1). Put plainly: compounds binding KHDRBS1 protein – biochemical, small-molecule microarray, 635 nm fluorescence, primary screen (AID 1125).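 Further: score merges 667 nm channel intensity with signal to noise over triplicate slides.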 To be noted: higher = more signal.
Assay [17] has as its system Chordin-like protein 2 (CHRDL2). Put plainly: compounds binding chordin-like 2 – biochemical, small-molecule microarray, 635 nm fluorescence, primary screen (AID 1126).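 Further: printed compound slides probed with Chrdl2 protein at 4 µg/mL for 1 h at 4 C; score merges 667 nm emission intensity with signal to noise over three replicate slides.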 To be noted: fluorescence 635 nm, higher = more signal.
Assay [18] addresses Concanavalin-A (Canavalia ensiformis) (UniProt P02866). Put plainly: compounds binding concanavalin A lectin – biochemical, small-molecule microarray, Alexa647 label, 635 nm, artefact control for SMM control protein annotation, primary screen (AID 1127).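 Further: z combines 667 nm emission intensity with signal-to-noise across three replicate slides.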 To be noted: ConA-A647 binding fluorescence, higher = more signal.

Chain of Torsin-1A-interacting protein 1 (Homo sapiens) (Q5JTV8 whole entry, looked up): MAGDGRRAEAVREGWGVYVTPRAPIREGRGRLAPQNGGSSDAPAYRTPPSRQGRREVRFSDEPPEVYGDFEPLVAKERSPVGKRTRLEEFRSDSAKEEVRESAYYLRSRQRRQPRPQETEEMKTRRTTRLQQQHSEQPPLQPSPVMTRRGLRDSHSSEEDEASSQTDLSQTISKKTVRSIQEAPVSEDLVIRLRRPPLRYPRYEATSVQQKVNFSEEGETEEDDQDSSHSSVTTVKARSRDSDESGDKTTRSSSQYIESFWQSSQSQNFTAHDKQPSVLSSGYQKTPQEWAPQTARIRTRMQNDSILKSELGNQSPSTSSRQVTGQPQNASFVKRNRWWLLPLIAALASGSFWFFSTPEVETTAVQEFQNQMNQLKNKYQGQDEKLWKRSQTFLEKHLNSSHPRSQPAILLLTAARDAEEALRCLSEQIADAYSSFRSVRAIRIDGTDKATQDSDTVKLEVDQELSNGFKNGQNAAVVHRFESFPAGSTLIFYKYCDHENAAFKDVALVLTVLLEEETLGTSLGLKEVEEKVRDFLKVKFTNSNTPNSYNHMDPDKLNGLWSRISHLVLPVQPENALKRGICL
Chain of Concanavalin-A (Canavalia ensiformis) (P02866 whole entry, looked up): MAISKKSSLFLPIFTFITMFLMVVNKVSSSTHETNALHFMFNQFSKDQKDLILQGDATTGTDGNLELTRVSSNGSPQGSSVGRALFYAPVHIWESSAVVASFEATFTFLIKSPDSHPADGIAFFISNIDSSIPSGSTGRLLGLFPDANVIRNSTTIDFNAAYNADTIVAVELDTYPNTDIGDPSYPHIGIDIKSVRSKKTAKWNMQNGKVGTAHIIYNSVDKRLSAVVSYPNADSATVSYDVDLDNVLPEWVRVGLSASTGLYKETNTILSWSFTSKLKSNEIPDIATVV
Chain of Alpha-bungarotoxin (Bungarus multicinctus) (P60615 whole entry, looked up): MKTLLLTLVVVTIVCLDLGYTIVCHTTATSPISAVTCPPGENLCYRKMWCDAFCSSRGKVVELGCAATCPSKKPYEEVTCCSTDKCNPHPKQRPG

Regarding `C[N+](C)(C)CCCC[C@@H]1NC(=O)[C@@H]2C[C@H](C(=O)NCCCCCN)[C@H](c3cccc(OCCO)c3)N2C1=O`, the composite z-score in assay [1] was 1.32; in [3] it was -0.202; in [4], 1.7; in assay [5] it was 1.12; in [6], -0.289; in assay [7] it was -0.256. The composite z-score in assay [8] was 0.422; in assay [9], 0.987; in assay [10], 0.932; in the assay with Albumin (Bos taurus), 0.924; in [12] it was -0.0744; in assay [13] it was 0.0292. The composite z-score in [14] was 0.832; in [15] it was 2.08; in [16] it was -0.207; in the assay on Sam68 (KHDRBS1), 1.32; in assay [17] it was -0.633; in assay [18] it was 0.929. The z-score in [2] is -0.0028. For the same compound, the composite Z-score in assay [11] was 0.0926 (inactive).

Consider `C[C@@H]1ON(c2cccc(C(=O)OC(C)(C)C)c2)[C@H](c2ccc(Br)cc2)[C@H]1C(=O)N1C(=O)OC[C@H]1Cc1ccccc1`, for which the composite z-score in assay [1] was 1.16; in [3], 0.552; in assay [4], 0.702; in assay [5], -0.367; in assay [6] it was 0.667; in assay [7], 0.0756. Besides, the composite z-score in [8] is 1.09; in assay [9] it was 2.7; in [10], 0.518; with Albumin (Bos taurus) it was 0.0512; in assay [12], 0.0325; in [13], -0.0454. The composite z-score in [14] came out at 0.133; in assay [15] it was 1.2; in assay [16], 0.261; with Sam68 (KHDRBS1), 1.21; in assay [17], 0.52; in assay [18], 1.09. The compound further returned a z-score in assay [2] of -1. The composite Z-score in assay [11] is 0.0724 (inactive).

In the case of `COc1ccc(CCN2C(=O)[C@@]3(Cc4ccccc42)c2ccccc2C(=O)N(Cc2ccccc2C(F)(F)F)[C@H]3c2ccc(CO)cc2)cc1`, the composite z-score is 0.291 in [1]; 0.0259 in [3]; 0.238 in assay [4]; -0.839 in assay [5]; -0.158 in assay [6]; 0.0796 in assay [7]. Further, the composite z-score was -0.258 in [8]; 0.0645 in assay [9]; 0.88 in assay [10]; -0.951 with Albumin (Bos taurus); -0.0718 in assay [12]; -0.193 in [13]. In addition, the composite z-score in assay [14] came out at 0.107; in [15] it was 0.387; in [16], 0.184; in the assay with Sam68 (KHDRBS1) it was 0.242; in [17], 0.736; in assay [18], 1.13. The same compound registered a z-score in [2] of -0.961. For the same compound, the composite Z-score in assay [11] is 0.319 (inactive).

In the case of `CN(C)CCCNC(=O)[C@@]1(c2ccc([N+](=O)[O-])cc2)CC(=O)N(C2CCCCC2)[C@@H]1c1ccc(CO)cc1`, the composite z-score in assay [1] is 1.04; in [3], -0.419; in assay [4], 0.465; in assay [5], 0.0617; in assay [6], -0.25; in assay [7], -0.408. The composite z-score was -0.483 in [8]; 0.218 in [9]; 0.8 in [10]; 0.611 with Albumin (Bos taurus); -0.0795 in assay [12]; -0.146 in assay [13]. For the same compound, the composite z-score is 0.395 in assay [14]; 1.68 in [15]; -0.0291 in [16]; 0.819 with Sam68 (KHDRBS1); -0.357 in [17]; 0.282 in assay [18]. The same compound registered a z-score in [2] of -1.77. For the same compound, the composite Z-score in [11] is -0.14 (inactive).

Consider `C=C(CCCC)C(=O)CC[C@H](OC(C)=O)c1cccc(OCCO)c1`, for which the composite z-score in assay [1] was -0.252; in assay [3] it was -0.433; in assay [4] it was -0.687; in [5] it was -0.918; in assay [6], -0.156; in assay [7] it was -0.0709. Besides, the composite z-score in assay [8] is -0.036; in assay [9] it was 1.31; in assay [10] it was -0.653; in the assay with Albumin (Bos taurus), -1.33; in assay [12], -0.224; in assay [13], -0.205. Further, the composite z-score was -0.361 in assay [14]; -0.0995 in assay [15]; -0.186 in assay [16]; -0.11 with Sam68 (KHDRBS1); -1.14 in assay [17]; -0.502 in assay [18]. The z-score in assay [2] is -1.78. In addition, in [11], the composite Z-score is -0.126 (inactive).
